Data as given in PubChem BioAssay (Tox21).
Inconclusive results are not listed. The source made the active and inactive calls. Unless noted, calls come from the whole dose curve; as a rule, active = well fitted curve in the direction sought with a large enough effect in the repeat runs; inconclusive = weak or mixed curves; inactive = no such curve, though single readings can be large; an effect the other way counts as inactive or inconclusive.

How the values were obtained:
[1] = target: Aryl hydrocarbon receptor (Homo sapiens) (UniProt P35869); experiment: qHTS assay to identify small molecule that activate the aryl hydrocarbon receptor (AhR) signaling pathway (AID 743085);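 note: HG2L7.5c1 human HepG2 liver cells with stably integrated DRE-driven firefly reporter; series mostly up to about 70 µM; nearly all actives have a fitted effect of over 15% in size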
Chain of Aryl hydrocarbon receptor (Homo sapiens) (P35869 whole entry, looked up): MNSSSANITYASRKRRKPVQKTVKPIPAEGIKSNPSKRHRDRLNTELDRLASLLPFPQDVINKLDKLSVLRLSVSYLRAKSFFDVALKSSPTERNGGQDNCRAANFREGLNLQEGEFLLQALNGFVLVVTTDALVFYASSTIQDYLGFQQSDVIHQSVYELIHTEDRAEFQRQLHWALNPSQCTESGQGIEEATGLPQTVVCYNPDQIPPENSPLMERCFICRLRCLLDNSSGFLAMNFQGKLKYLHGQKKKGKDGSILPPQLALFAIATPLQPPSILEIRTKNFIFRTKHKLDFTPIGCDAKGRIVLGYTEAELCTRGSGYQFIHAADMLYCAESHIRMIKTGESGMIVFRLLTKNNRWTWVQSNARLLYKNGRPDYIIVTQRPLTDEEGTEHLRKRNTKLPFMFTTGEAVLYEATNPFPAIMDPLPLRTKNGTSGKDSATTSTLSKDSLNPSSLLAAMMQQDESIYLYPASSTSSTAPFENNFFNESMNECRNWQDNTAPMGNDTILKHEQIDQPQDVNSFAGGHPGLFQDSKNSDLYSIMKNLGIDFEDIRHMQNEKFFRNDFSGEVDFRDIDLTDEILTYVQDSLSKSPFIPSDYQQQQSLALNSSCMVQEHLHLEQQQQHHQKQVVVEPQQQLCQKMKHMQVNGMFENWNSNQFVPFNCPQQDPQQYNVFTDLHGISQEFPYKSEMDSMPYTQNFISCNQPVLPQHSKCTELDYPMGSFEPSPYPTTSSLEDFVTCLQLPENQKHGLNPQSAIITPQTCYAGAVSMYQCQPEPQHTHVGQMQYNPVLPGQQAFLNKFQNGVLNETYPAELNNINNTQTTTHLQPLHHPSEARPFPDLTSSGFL
Outline: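 Steps: seed HepG2-AhR-luc cells; allow 5 h at 37C; pin-transfer test compound or vehicle; incubate 24 h at 37C; add viability dye (30 min, 37C) and read fluorescence; add luciferase substrate (30 min, RT) and read luminescence.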

[2] = qHTS assay to identify small molecule that activate the aryl hydrocarbon receptor (AhR) signaling pathway - cell viability counter screen (AID 743086);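 note: HepG2 liver cells carrying the AhR DRE luciferase reporter; series mostly up to about 70 µM; nearly all actives have a fitted effect of over 45% in size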
Outline: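 HepG2-AhR-luc (HG2L7.5c1) cells, 4000/well, treated 24 h at 37 C with compound; viability measured as CellTiter-Fluor fluorescence after 30 min in the same wells as the luciferase read.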

[3] = target: Peroxisome proliferator-activated receptor gamma (Homo sapiens) (UniProt P37231); experiment: qHTS assay to identify small molecule agonists of the peroxisome proliferator-activated receptor gamma (PPARg) signaling pathway (AID 743094; active = well fitted activation curve with a large enough effect in the signal ratio in the repeat runs, not every such curve was filed as active; the % refers to the signal ratio)
Chain of Peroxisome proliferator-activated receptor gamma (Homo sapiens) (P37231 whole entry, looked up): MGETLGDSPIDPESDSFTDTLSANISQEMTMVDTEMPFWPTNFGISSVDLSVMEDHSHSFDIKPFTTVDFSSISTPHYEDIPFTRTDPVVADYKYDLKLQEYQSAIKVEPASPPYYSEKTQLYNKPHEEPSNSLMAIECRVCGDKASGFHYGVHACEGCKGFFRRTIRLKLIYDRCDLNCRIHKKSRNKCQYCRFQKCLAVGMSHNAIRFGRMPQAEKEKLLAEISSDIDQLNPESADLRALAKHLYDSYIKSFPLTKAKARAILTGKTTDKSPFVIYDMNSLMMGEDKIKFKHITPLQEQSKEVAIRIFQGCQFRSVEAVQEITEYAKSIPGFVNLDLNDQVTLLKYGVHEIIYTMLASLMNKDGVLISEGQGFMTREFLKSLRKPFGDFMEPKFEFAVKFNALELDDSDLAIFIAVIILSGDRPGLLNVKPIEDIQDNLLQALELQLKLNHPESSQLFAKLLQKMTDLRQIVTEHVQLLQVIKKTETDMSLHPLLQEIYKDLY
Outline: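 Stably transfected HEK293H cells (GeneBLAzer PPARg UAS-bla) were incubated with test substances for 17 h at 37C after a 5 h pre-incubation; beta-lactamase activity was then detected by FRET substrate fluorescence.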

[4] = target: Peroxisome proliferator-activated receptor gamma (Homo sapiens) (UniProt P37231); experiment: qHTS assay to identify small molecule antagonists of the peroxisome proliferator-activated receptor gamma (PPARg) signaling pathway (AID 743191; calls by dose curve; note: series mostly up to about 63 µM; nearly all actives have a fitted effect of over 30% in size)
Outline: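 GeneBLAzer PPARg UAS-bla HEK293H cells, 5 h post-plating, exposed to compounds 17 h at 37C. LiveBLAzer B/G FRET substrate added for 1 h at room temperature; beta-lactamase reporter read by fluorescence intensity.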

[5] = qHTS assay to identify small molecule antagonists of the peroxisome proliferator-activated receptor gamma (PPARg) signaling pathway - cell viability counter screen (AID 743194); note: nearly all actives have a fitted effect of over 55% in size
Outline: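 Cytotoxicity counter screen in PPARg-bla HEK293H cells, same wells as reporter assay. Compounds plus 50 nM rosiglitazone (final) for 17 h at 37 C, then viability read by CellTiter-Glo luminescence.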

[6] = qHTS assay for small molecule activators of the heat shock response signaling pathway - cell viability counter screen (AID 743209); note: nearly all actives have a fitted effect of over 50% in size
Outline: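 Quantitative HTS format, Tox21 10K library. HeLa cells carrying an HSE-driven beta-lactamase reporter were treated 5 h at 37 C, then assessed for viability by CellTiter-Glo luminescence.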

[7] = qHTS assay for small molecule agonists of the antioxidant response element (ARE) signaling pathway (AID 743202; active = well fitted activation curve with a large enough effect in the signal ratio in the repeat runs, not every such curve was filed as active; the % refers to the signal ratio)
Outline: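 Agonist mode reporter screen: HepG2 cells with ARE-controlled beta-lactamase are incubated with test compounds for 16 h at 37 C, and beta-lactamase activity is measured as fluorescence of cleaved B/G FRET substrate.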

[8] = qHTS assay for small molecule agonists of the antioxidant response element (ARE) signaling pathway - cell viability counter screen (AID 743203; calls by dose curve; note: nearly all actives have a fitted effect of over 55% in size)
Outline: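 Cells (ARE-bla HepG2, 2,000/well) receive DMSO-dissolved compounds after a 5 hrs rest. Plates incubate 16 hrs at 37C/5% CO2. CellTiter-Glo luminescence is then recorded after 30 min at room temperature.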

[9] = qHTS assay for small molecule activators of the heat shock response signaling pathway (AID 743210; active = well fitted activation curve with a large enough effect in the signal ratio in the repeat runs, with a control signal flat, not every such curve was filed as active; the % refers to the signal ratio;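 note: HeLa cells with beta-lactamase reporter driven by heat shock elements; series mostly up to about 63 µM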)
Outline: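 Quantitative high-throughput format using an engineered HeLa line in which heat shock response elements drive beta-lactamase; after 5 h with compound, cells received a B/G FRET substrate and fluorescence was read.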

Measured: Potency

CS(=O)(=O)c1ccc([C@@H](C[C@H]2CCC(=O)C2)C(=O)Nc2cnccn2)cc1Cl
inactive: [1] | [2] | [3] | [4] | [5] | [6]

C=CCOC(=O)COCCC(C)C
inactive: [1] | [2] | [3] | [4] | [5] | [7] | [8] | [6]

CCCCOCCOC(=O)c1cccnc1
inactive: [4] | [5] | [7] | [8] | [6] | [9]

CCN(CC)C(=O)/C(C#N)=C/c1cc(O)c(O)c([N+](=O)[O-])c1
inactive: [1] | [2] | [4] | [5] | [8] | [6]

COC(=O)Nc1nc2ccc(C(=O)C3CC3)cc2[nH]1
inactive: [5] | [7] | [6]

O=C(O)/C=C/c1ccc(O)c(O)c1
inactive: [1] | [2] | [3] | [5] | [8] | [6] | [9]

C=C(C)c1ccccc1
inactive: [2] | [5] | [7] | [8] | [6]

Oc1cccc2[nH]ccc12
inactive: [5] | [8] | [6]

Cc1ccccc1S(N)(=O)=O
inactive: [2] | [5] | [6] | [9]

Cc1oc(=O)oc1COC(=O)[C@@H]1N2C(=O)[C@@H](NC(=O)[C@H](N)c3ccccc3)[C@H]2SC1(C)C
inactive: [5] | [7] | [8] | [6] | [9]

CCCCCCCCCCCCCCCCCC(=O)OCC(CC)CCCC (stereo unspecified)
inactive: [1] | [2] | [3] | [4] | [5] | [8] | [6] | [9]

CC(=O)OCC(=O)[C@@]1(OC(C)=O)[C@@H](C)C[C@H]2[C@@H]3C[C@H](F)C4=CC(=O)C=C[C@]4(C)[C@@]3(F)[C@@H](O)C[C@@]21C
inactive: [2] | [3] | [5] | [7] | [8] | [6] | [9]

CC(=O)N[C@@H](Cc1ccc(O)cc1)C(=O)O
inactive: [2] | [5] | [7] | [8] | [6] | [9]

CC(CCc1ccc(O)cc1)NCCc1ccc(O)c(O)c1 (stereo unspecified)
inactive: [5] | [9]

CCN(CC)CC(=O)Nc1c(C)cccc1C(=O)OC
inactive: [5] | [7] | [8] | [6] | [9]

CCOC(=O)Oc1ccc(CCNC(=O)[C@H](CCSC)NC(C)=O)cc1OC(=O)OCC
inactive: [5] | [7] | [8] | [6] | [9]
